Experimental data from PubChem BioAssay (Tox21).
Inconclusive results are not listed. Values without a mark were called inactive. Calls of active or inactive are those of the source. Calls follow the shape of the dose curve; as a rule, active = well fitted activation curve with a large enough effect in the signal ratio in the repeat runs (not every such curve was filed as active); inconclusive = weak or mixed curves; inactive = flat fitted curve, though single readings scatter; the % refers to the signal ratio.

Assay: qHTS assay to identify small molecule agonists of the TGF-beta/Smad signaling pathway (AID 1346859)
Settings: SBE-bla HEK293T, TGF-beta/Smad beta-lactamase reporter, 5 h; series mostly up to 76.8 µM; activation: at the top concentration
Source text: U.S. Tox21 Program National Center for Advancing Translational Sciences [NCATS] NIH Chemical Genomics Center [NCGC] U.S. Environmental Protection Agency [EPA] National Institutes of Environmental Health Sciences [NIEHS] National Toxicology Program [NTP] U.S. Food and Drug Administration [FDA] Tox21 Assay Overview: Transforming growth factor beta (TGF-beta) superfamily consists of a large number of structurally related dimeric proteins that act as hormones or local mediators in regulating a wide range of biological functions. This superfamily includes TGF-betas themselves, the bone morphogenetic proteins (BMPs) and the activins. These ligands induce oligomerization of serine/threonine receptor kinases and phosphorylate the cytoplasmic signaling molecules of Smad protein family. CellSensor SBE-bla HEK 293T cell line (Life Technologies, Carlsbad, CA), responsive to TGF-beta was used to screen Tox21 10K compound library for identification of agonists/antagonists of the Smad signaling pathway. This cell line contains a beta-lactamase reporter gene under control of the Smad binding element (SBE) stably integrated into HEK 293T cells.
Tox21 Assay Protocol Summary: SBE-bla HEK 293T cells were dispensed at 4,000/well in 6 uL of assay medium into black wall/clear-bottom 1536-well plates using a Multidrop Combi (ThermoFisher Scientific, Waltham, MA) dispenser. After the assay plates were incubated at 37 C and 5% CO2 for an overnight, 23 nL of compounds dissolved in DMSO, positive controls or DMSO only was transferred to the assay plate by a Pintool station (Kalypsys, San Diego, CA). The assay plates were incubated at 37 C and 5% CO2 for 5 hr. One uL of LiveBLAzer B/G FRET substrate (Life Technologies) was added using a Flying Reagent Dispenser (Aurora Discovery, San Diego, CA) and the plates were incubated at room temperature for 2 hr. Fluorescence intensity (405 nm excitation, 460 nm and 530 nm emissions) was measured using an Envision plate reader (PerkinElmer, Shelton, CT).
% is scaled to controls: 0 for no effect and ±100 for the full control effect.

Row | Compound | activation | Potency
1 | Nc1cc(Cl)c([N+](=O)[O-])cc1O | -2.62% | –
2 | CC(C)=C1CC[C@@H](C)CC1=O | 1.04% | –
3 | C=C(C)C(=O)OCCC[Si](Cl)(Cl)Cl | 0.695% | –
4 | CS(C)(=O)=O | -3.21% | –
5 | Cc1c(C(=O)O)cccc1[N+](=O)[O-] | 0.673% | –
6 | CC(C)(c1cc(Br)c(O)c(Br)c1)c1cc(Br)c(O)c(Br)c1 | – | inactive
7 | OCCN1CN(CCO)CN(CCO)C1 | 0.893% | –
8 | O=C(NO)c1ccccc1 | -3.84% | –
9 | CC1CCCNC1 (stereo not given) | -0.0158% | –
10 | CCOC(=O)[C@@](C)(N)Cc1ccc(O)c(O)c1 | 0.226% [at 35.3 µM] | –
11 | CC(C)(C)c1n[nH]c(=O)n(N)c1=O | -0.855% | –
12 | O=C=NCc1cccc(CN=C=O)c1 | 3.26% [at 15.8 µM] | –
13 | C=CC(=C)CCC=C(C)C | 0% | –
14 | C=C1C(C)(C)[C@@]2(Cl)C(Cl)[C@]1(Cl)C(Cl)(Cl)C2(Cl)Cl (stereo not given in full) | -9.79% | –
15 | CCOB(OCC)OCC | 0.736% | –
16 | NCCCC(O)(P(=O)(O)O)P(=O)(O)O | 0.161% [at 35.3 µM] | –
17 | C/C=C/C(=O)C1=C(C)CCCC1(C)C | -3.71% | –
18 | NCCCCCCNCCCCCCN | -0.403% | –
19 | CCCCCCOc1ccc(O)cc1 | -10.6% | –
20 | Cc1cccc(C)c1NC(=O)CN1CCN(CCCC(c2ccc(F)cc2)c2ccc(F)cc2)CC1 | -8.87% [at 35.3 µM] | –

Row | Compound | activation | Potency
21 | O=C1OC(OC(=O)c2cccnc2Nc2cccc(C(F)(F)F)c2)c2ccccc21 (stereo not given) | -2.4% [at 35.3 µM] | –
22 | CCCCCCCC/C=C\CCCCCCCC(=O)N(C)CC(=O)O | -1.4% | –
23 | C#CC(O)CCC (stereo not given) | 0.574% | –
24 | CCCCCCCCCCCCN(CCO)CCO | -7.27% | –
25 | Brc1ccccn1 | 2.61% | –
26 | SCCCCCCCCS | 0.465% | –
27 | O=C1OC(=O)c2cccc3cccc1c23 | 1.01% | –
28 | CCC1(c2cnc[nH]2)Cc2ccccc2C1 | 4.15% [at 35.3 µM] | –
29 | CCOC(/C=C(\C)CCC=C(C)C)OCC | 1.33% | –
30 | C=CC(=O)OCCOCC(CC)(COCCOC(=O)C=C)COCCOC(=O)C=C | 1.6% | –
31 | CO[C@H]1C=CO[C@@]2(C)Oc3c(C)c(O)c4c(O)c(cc(O)c4c3C2=O)NC(=O)/C(C)=C\C=C/[C@H](C)[C@H](O)[C@@H](C)[C@@H](O)[C@@H](C)[C@H](OC(C)=O)[C@@H]1C | -13.7% | –
32 | CC1=CP(=O)(c2ccccc2)CC1 (stereo not given) | -0.935% | –
33 | c1ccc(Sc2ccccc2)cc1 | -0.73% | –
34 | CC(COC(=O)c1ccccc1)OC(=O)c1ccccc1 (stereo not given) | -2.97% | –
35 | CNCC[C@H](Oc1cccc2ccccc12)c1cccs1 | -3.57% [at 35.3 µM] | –
36 | N#CSCSc1nc2ccccc2s1 | -0.193% | –
37 | c1cc[nH]c1 | -0.978% | –
38 | CCCCCCCC(=O)OCC | 0.986% | –
39 | CCCCC(CC)COC(=O)c1ccc(O)cc1 (stereo not given) | – | inactive
40 | Cc1cnccn1 | 1.02% | –
